This experiment relates to FYN. The settings on record: concentration: 1 μM, replicates: in singlicate; n = 1.
`Nc1ncnc2c1ncn2-c1ccc(Cl)cc1` [AH2635]: the “%Inh” value came out at 12%.
As for `Nc1nc(-c2ccccc2F)c(-c2ccnc3ccccc23)s1` [GW560459], the “%Inh” value worked out at 39%.
The figure for `COc1cc2ncn(-c3cc(OCc4ccc(S(C)(=O)=O)cc4)c(C(N)=O)s3)c2cc1OC` [GW869979] is 0%; for `CCC(=O)c1c(-c2ccccc2)c2cc(Cl)ccc2c(=O)n1Cc1cc(C(=O)NC2CC2)n(C)n1` it is 0%.
Next, `Nc1n[nH]c2nnc(-c3ccccc3)c(-c3ccccc3)c12` [GW554060]: 2%; `OCCCNc1nccc(-c2c(-c3cccc(C(F)(F)F)c3)nn3cc(C(F)(F)F)ccc23)n1` [GW630813]: 0%; `O=C(NCCNc1ccnc(Nc2ccc(F)cc2)n1)Nc1ccc2c(c1)OCO2` [GSK1379882]: 34%.
As to `CCC(=O)c1c(-c2ccccc2)c2cc(Cl)ccc2c(=O)n1Cc1cc(S(C)(=O)=O)n(CCC(C)(C)O)n1`, the “%Inh” value is 10%.
Next, `FC(F)(F)c1ccc(-c2ncn(CCCN3CCOCC3)c2-c2ccncc2)cc1` [SB-217780]: 10%; `COC(=O)c1c(-c2ccccc2)c2cc(Br)ccc2c(=O)n1Cc1ccc(S(C)(=O)=O)cc1`: 0%; `CCCNC(=O)Nc1ccc(Oc2ncnc3ccn(C)c23)cc1`: 1%.
The figure for `CCn1c(-c2ccoc2)nc2cnccc21` [SB-733887] is 47%.
As to `CCn1c(-c2nonc2N)nc2ccccc21` [SB-693162/GW549034], the “%Inh” value was 0%.
As for `Cc1nc(N(C)[C@H]2CN(C(=O)CC#N)CC[C@H]2C)c2cc[nH]c2n1`, the “%Inh” value came out at 2%.
With `CCC(=O)c1c(-c2ccccc2)c2cc(Cl)ccc2c(=O)n1Cc1ccc(C(=O)O)cc1`, the “%Inh” value is 0%.
The figure for `COc1ccc(Nc2nccc(N3CCC(NS(=O)(=O)c4ccc(NC(C)=O)cc4)C3)n2)cc1` (stereo not shown) [GSK1379729] is 15%; for `CCc1nc(-c2cccc(C)c2)c(-c2ccncc2)s1` it is 0%; for `COc1cc(Nc2ccnc3ccc(C(F)(F)F)cc23)cc(OC)c1OC` [GW577382] it is 30%.
For `COc1ccc(-c2cc3c(C)nc(N)nc3n([C@H]3CC[C@H](O)CC3)c2=O)cn1`, the “%Inh” value is recorded as 0%.
Next, `Cc1ccc(-c2ccc3c(ccc4sc5c(c43)NC[C@@H](C)N=C5N(C)C)n2)cn1`: 0%; `Cc1nnc(-c2ccc(C)c(-c3ccc(C(=O)O)cc3)c2)o1` [GW608005]: 10%; `COC(=O)c1c(-c2ccccc2)c2cc(C)ccc2c(=O)n1Cc1ccccc1`: 0%.
As to `COc1cccc(C2=C(Nc3cccc(C(=O)O)c3)C(=O)NC2=O)c1` [SB-390770], the “%Inh” value was 29%.
The figure for `Fc1cccc(CSc2nnc(-c3ccc4c(c3)CCO4)o2)c1` is 3%; for `Cc1cccc(-c2cc(-c3c[nH]nc3-c3ccccn3)ccn2)c1` [GW679395] it is 16%.
The figure for `CN(C)c1cc(-c2ccc3c(N)n[nH]c3c2)nc(N)n1` [GSK2219329] is 11%.
Next, `Cn1c(=O)c(F)c(Nc2ccc(I)cc2F)c2c(=O)n(OC[C@H](O)CO)cnc21`: 14%; `Cc1nnc(-c2ccc3ncn(-c4ccc(S(C)=O)cc4)c3c2)o1` (stereo not shown): 8%; `CCC(=O)c1c(-c2ccccc2)c2cc(Cl)ccc2c(=O)n1Cc1cc(S(C)(=O)=O)n(CC(N)=O)n1`: 0%.
Regarding `COc1cccc(-n2cnc3c(N)ncnc32)c1` [SKF-97416], the “%Inh” value came out at 0%.
As to `CCCC(=O)Nc1n[nH]c2ncc(-c3cccc4ccccc34)cc12` [SB-642057], the “%Inh” value was found to be 42%.
The figure for `CN1C(=O)C(Nc2cc(Cl)c(O)c(Cl)c2)=C(c2ccc(Cl)cc2)C1=O` [SB-404321] is 0%; for `Nc1nccc2scc(-c3ccc4c(c3)CCN4C(=O)Cc3ccccc3)c12` [GSK2576924] it is 33%.
Next, `CCc1ccc(-c2ccc3c(c2)-c2nn(C)cc2S(=O)(=O)N3C)cc1`: 5%; `O=C(NCc1cccs1)c1cc(C(=O)c2c(Cl)cccc2Cl)c[nH]1` [GW823670]: 0%; `COC(=O)c1c(-c2ccccc2)c2cc(Br)ccc2c(=O)n1Cc1ccc(NC(=O)CCC(=O)O)cc1`: 0%.
Next, `COc1ccc(CNC(=O)NC2CCN(c3ccnc(Nc4ccc(F)cc4)n3)C2)cc1` (stereo not shown) [GSK1379706]: 20%.

(Values after paper PMC5540273 (PLoS ONE, 2017).)
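Further: KINOMEscan kinase panel screen.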
